Assay results taken from the supplement of paper PMC10981050.
Several values for one entry are separate records, joined by “and”; a condition that tells them apart may be missing. Equal entries are not always repeated. Structures can show the parent of a compound that is named as a salt.

Tests used:
Assay in all cases: cell viability relative to vehicle control; higher = less cytotoxic
Conditions in all cases: 10 µM
K562 = tested on: K562
In short: (§1)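 After removal of identity-inconsistent compounds, the Selleck bioactive, kinase and epigenetic probe libraries were screened on CRISPR-edited mutant clones and isogenic wild-type clones of four leukaemia lines. Plates were 384-well, each well holding 2000 cells in 50 µL medium and receiving a single 10 µM acoustically dispensed dose. CellTiter-Glo luminescence was read 48 h later, after the supernatant was taken off. Genedata Screener was used to express viability as percent of the on-plate vehicle control.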

MARIMO = tested on: MARIMO
In short: as §1

MOLM14 = tested on: MOLM14
In short: as §1

OCI-AML2 = tested on: OCI-AML2
In short: as §1

SMILES | cell viability (K562; SRSF2 genotype: SRSF2 P95H/wt) | cell viability (K562; SRSF2 genotype: SRSF2 wt/wt) | cell viability (MARIMO; SRSF2 genotype: SRSF2 P95H/wt) | cell viability (MARIMO; SRSF2 genotype: SRSF2 wt/wt) | cell viability (MOLM14; SRSF2 genotype: SRSF2 P95H/wt) | cell viability (MOLM14; SRSF2 genotype: SRSF2 wt/wt) | cell viability (OCI-AML2; SRSF2 genotype: P95H/wt) | cell viability (OCI-AML2; SRSF2 genotype: wt/wt)
O=C(c1cccc(Br)c1)N1CCC(N2CCCC2)CC1 | 105% and 98.6% | 91.6% | 92.3% | 110% | 105% | 105% | 87.9% | 101%
O=C(Nc1ccc(Cl)cc1)C1CCCN(C(=O)c2cccc(-c3ccco3)c2)C1 (stereo not drawn) | 67.5% and 80.2% | 71.6% | 52.6% | 39.4% | 64.4% | 77.1% | 29% | 43%
COc1cc(C(=O)N(CCCc2ccccc2)Cc2ccc(CC(=O)O)cc2)cc(OC)c1C | 95.6% and 98% | 99.5% | 105% | 109% | 101% | 99.4% | 101% | 100%
COc1ccc(C(C)=O)c(O)c1 [Paeonol (Peonol)] | 103% and 101% | 99.5% | 104% | 97.9% | 102% | 102% | 98.3% | 91.5%
CCCCCCCCN=c1ccn(CCCCCCCCCCn2ccc(=NCCCCCCCC)cc2)cc1 [Octenidine Dihydrochloride] | 0.46% and 0.39% | 0.55% | 0.32% | 0.34% | 0.3% | 0.33% | 0.29% | 0.41%
CN1CCC(=C2c3ccccc3C=Cc3ccccc32)CC1 [Cyproheptadine hydrochloride (Periactin)] | 90.8% and 86.3% | 83% | 77.3% | 89% | 72.5% | 91.5% | 81.1% | 85%
CCc1ccc(-c2nc(CSCC(=O)NCCc3ccccc3)c(C)o2)cc1 | 89.7% and 94% | 94.9% | 84.1% | 99.9% | 87.5% | 96.8% | 74.5% | 91.2%
O=C(C=Cc1cccnc1)c1ccncc1 | 81.1% and 89% | 77.7% | 64.4% | 62.8% | 19.3% | 18.4% | 16.8% | 28.9%
CC#Cc1cncc(-c2ccc3c(c2)C2(N=C(C)C(N)=N2)C2(CCC(OC)CC2)C3)c1 (stereo not drawn) | 108% and 98.5% | 107% | 100% | 103% | 98% | 98.9% | 88.8% | 93.1%
O=C(NCCN1CCOCC1)c1ccc(Cl)cc1 | 97.6% and 103% | 106% | 101% | 98.8% | 97.6% | 105% | 105% | 93.8%
C=C1/C(=C\C=C2/CCC[C@]3(C)[C@@H]([C@H](C)/C=C/[C@@H](O)C4CC4)CC[C@@H]23)C[C@@H](O)C[C@@H]1O [Calcipotriene] | 75.3% and 84.2% | 79.8% | 65% | 65.3% | 66.8% | 63.6% | 79.2% | 96.1%
Nc1nc(=O)n([C@@H]2CS[C@H](CO)O2)cc1F [Emtricitabine] | 106% and 105% | 104% | 103% | 106% | 104% | 107% | 102% | 108%
C/C=C(/C)C(=O)O[C@@H]1[C@H](OC(C)=O)c2c(ccc3ccc(=O)oc23)OC1(C)C [Praeruptorin A] | 96.7% and 95.2% | 100% | 89.8% | 101% | 89% | 94.8% | 97.4% | 104%
COC[C@H]1C[C@@H](c2nc(-c3ccc4c(c3)COc3cc5c(ccc6nc([C@@H]7CC[C@H](C)N7C(=O)[C@@H](NC(=O)OC)C(C)C)[nH]c65)cc3-4)c[nH]2)N(C(=O)[C@H](NC(=O)OC)c2ccccc2)C1 [Velpatasvir] | 95.6% and 98.5% | 87.6% | 88.2% | 91.6% | 90.1% | 93.5% | 98% | 93.6%
OCC(O)C(O)C(O)C(O)CO (stereo not drawn) [Dulcitol] | 102% and 104% | 99.7% | 105% | 107% | 99.9% | 106% | 105% | 103%
Nc1c2c(nc3ccccc13)CCCC2 [tacrine hydrochlorid] | 101% and 110% | 112% | 100% | 113% | 103% | 105% | 122% | 94.5%
Cc1cc(-c2ncc(CC(=O)Nc3ccc(-c4cnccn4)cn3)cc2C)ccn1 | 73.5% and 84.3% | 81.2% | 81.6% | 70% | 48.8% | 51.1% | 54.8% | 63.5%
c1ccc(-c2ccc(C(c3ccccc3)n3ccnc3)cc2)cc1 (stereo not drawn) [Bifonazole] | 82.3% and 83.9% | 79.7% | 81.4% | 87.7% | 84.5% | 94.2% | 83.9% | 82.7%
Cc1ccccc1N=Nc1ccc(NC(=O)c2ccnn2C)c(C)c1 | 84.3% and 77.9% | 88% | 82.3% | 87.2% | 102% | 95% | 73.1% | 74.5%
N#Cc1ccc(-c2c(-c3ncn[nH]3)sc(N3CCOCC3)c2C#N)c(F)c1 | 60.4% and 73.5% | 68.2% | 47.4% | 39% | 27.8% | 28.3% | 9.07% | 24%
O=C(N[C@H](CO)[C@H](O)c1ccc([N+](=O)[O-])cc1)C(Cl)Cl [Chloramphenicol (Chloromycetin)] | 92.7% and 92% | 94.8% | 104% | 106% | 95.6% | 96.8% | 96% | 103%

SMILES | cell viability (K562; SRSF2 genotype: SRSF2 P95H/wt) | cell viability (K562; SRSF2 genotype: SRSF2 wt/wt) | cell viability (MARIMO; SRSF2 genotype: SRSF2 P95H/wt) | cell viability (MARIMO; SRSF2 genotype: SRSF2 wt/wt) | cell viability (MOLM14; SRSF2 genotype: SRSF2 P95H/wt) | cell viability (MOLM14; SRSF2 genotype: SRSF2 wt/wt) | cell viability (OCI-AML2; SRSF2 genotype: P95H/wt) | cell viability (OCI-AML2; SRSF2 genotype: wt/wt)
CCn1cc(C(=O)O)c(=O)c2cc(F)c(N3CCN(C)CC3)cc21 [Pefloxacin Mesylate Dihydrate] | 83.5% and 78% | 80.7% | 88% | 94.2% | 87.7% | 92.1% | 90.9% | 94.8%
CCCCC(CC)COC(=O)C(C#N)=C(c1ccccc1)c1ccccc1 (stereo not drawn) [Octocrylene] | 94.2% and 88.6% | 97.5% | 95.1% | 107% | 95.1% | 98.5% | 98.4% | 99.9%
CCCOC(C(=O)OC1CCN(C)CC1)(c1ccccc1)c1ccccc1 [Propiverine hydrochloride] | 80.6% and 87.8% | 88.2% | 68.5% | 79.1% | 75.2% | 85.2% | 72.1% | 64.2%
O=C(CCc1ccc(O)cc1)c1c(O)cc(O)cc1O [Phloretin] | 96.9% and 94.4% | 98.1% | 93.5% | 90.2% | 91% | 95.7% | 87.5% | 87.9%
O=C1CCc2c(ccc3ccccc23)O1 [Splitomicin] | 105% and 97% | 95.4% | 103% | 107% | 98.7% | 99.5% | 96.9% | 102%
COc1cc(O)c2c(c1)oc(=O)c1c3cc(O)c(O)cc3oc21 [Wedelolactone] | 84.6% and 90.9% | 76.1% | 87.2% | 102% | 61.3% | 67.2% | 68.3% | 82.1%
Cn1c(-c2ccccc2C(F)(F)F)nnc1C12CCC(c3noc(C4CC(F)(F)C4)n3)(CC1)CC2 | 87.3% and 92.5% | 84.7% | 88% | 99.8% | 79.8% | 87.7% | 99% | 94.8%
O=C(O)CCCNC(=O)c1cccnc1 [Pikamilone] | 109% and 105% | 119% | 97.1% | 105% | 99.9% | 106% | 114% | 118%
OC[C@H]1O[C@@H](n2cnc3c(O)nc(O)nc32)[C@H](O)[C@@H]1O [Xanthosine] | 101% and 100% | 96% | 99.9% | 101% | 99.6% | 98.5% | 93.2% | 99.7%
COc1ccc(/C=C/c2cc(O)cc(O)c2)cc1O [Rhapontigenin] | 95.7% and 103% | 105% | 101% | 97.9% | 119% | 109% | 94.2% | 86.2%
CCS(=O)(=O)N1CCC([C@@H](C)n2c(C)c(C(=O)NCc3c(OC)cc(C)[nH]c3=O)c3ccccc32)CC1 | 100% and 98.2% | 95.7% | 99.8% | 111% | 100% | 99% | 107% | 109%
CN1[C@@H]2CC[C@H]1C[C@@H](OC(c1ccccc1)c1ccccc1)C2 [Benztropine mesylate] | 82.3% and 93.2% | 87% | 81.9% | 91.2% | 83.7% | 100% | 88% | 79.9%
CC(c1cc2ccccc2s1)N(O)C(N)=O (stereo not drawn) [Zileuton] | 101% and 96.3% | 99.1% | 94.3% | 99.2% | 98.7% | 98.1% | 92.8% | 97.4%
NCCOc1cc(C(=O)Nc2cc(OCCN)c3ccccc3n2)nc(C(=O)Nc2cc(OCCN)c3ccccc3n2)c1 [Pyridostatin Trifluoroacetate Salt] | 87.7% and 94.2% | 72.6% | 83.8% | 84.5% | 57.4% | 33.6% | 6.12% | 17.8%
CCOC(=O)COc1ccc(/C=C2/SC(=S)NC2=O)cc1OC | 90.9% and 94.4% | 94.3% | 88.8% | 101% | 2.04% | 3.45% | 104% | 91.8%
O=c1[nH]c2ccccc2n1CCN1CCN(c2cccc(C(F)(F)F)c2)CC1 [Flibanserin] | 89.2% and 98.9% | 91.8% | 96.9% | 110% | 101% | 102% | 91% | 108%
C[C@@H]1C[C@H]2[C@@H]3CCC4=CC(=O)C=C[C@]4(C)[C@@]3(F)[C@@H](O)C[C@]2(C)[C@@]1(O)C(=O)CO [Dexamethasone] | 99.7% and 95.1% | 92.8% | 106% | 99.8% | 95.4% | 90.6% | 98.2% | 103%
O=C(O)CSc1nnc(Br)n1-c1ccc(C2CC2)c2ccccc12 [Lesinurad] | 98.3% and 93.5% | 97.5% | 95.1% | 108% | 98.7% | 101% | 96.9% | 100%
c1cc(CN2CCCNCCNCCCNCC2)ccc1CN1CCCNCCNCCCNCC1 [Plerixafor] | 93.9% and 99.1% | 99.1% | 96.2% | 100% | 94.8% | 94.7% | 103% | 96.9%
CC12CCC(CC1)C(C)(C)O2 [Eucalyptol] | 104% and 102% | 104% | 101% | 101% | 104% | 101% | 102% | 103%
